Reference: PubChem BioAssay (NCATS)
Records with an inconclusive call do not appear. The source made the active and inactive calls. Calls come from the whole dose curve; as a rule, active = well fitted cell-killing curve with a large enough effect; inconclusive = small, poorly fitted or top-dose-only effect, or effect the other way; inactive = no such curve, though single readings can be large or run the other way.

How the values were obtained:
[1] = Quantitative High-Throughput drug screen in 47 multiple myeloma cell lines against the NCATS MIPE library collection: XG6_PLB cell viability assay (AID 1919865); note: nearly all actives have a fitted effect of over 40% in size
How it was run: (§1)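 500 cells/well per myeloma line exposed to pinned MIPE 4.0 compounds for 48 h at 37 °C, 5% CO2. Viability read as ATP by CellTiter-Glo luminescence, normalised to DMSO-only (100%) and media-only (0%) wells.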

[2] = Quantitative High-Throughput drug screen in 47 multiple myeloma cell lines against the NCATS MIPE library collection: VP6_DJ cell viability assay (AID 1919867); note: nearly all actives have a fitted effect of over 40% in size
How it was run: as §1

[3] = Quantitative High-Throughput drug screen in 47 multiple myeloma cell lines against the NCATS MIPE library collection: PE2_PLB cell viability assay (AID 1919869); note: nearly all actives have a fitted effect of over 35% in size
How it was run: as §1

[4] = Quantitative High-Throughput drug screen in 47 multiple myeloma cell lines against the NCATS MIPE library collection: RPMI8226_ATCC cell viability assay (AID 1919871); note: nearly all actives have a fitted effect of over 30% in size
How it was run: as §1

[5] = Quantitative High-Throughput drug screen in 47 multiple myeloma cell lines against the NCATS MIPE library collection: OPM2_DSMZ cell viability assay (AID 1919872); note: nearly all actives have a fitted effect of over 30% in size
How it was run: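 Primary qHTS used for cherry-picking: cells at 500/well, library compounds for 48 h (37C, 5% CO2), luminescent ATP assay.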

[6] = Quantitative High-Throughput drug screen in 47 multiple myeloma cell lines against the NCATS MIPE library collection: KMS11_JCRBsus cell viability assay (AID 1919873); note: nearly all actives have a fitted effect of over 50% in size
How it was run: as §1

[7] = Quantitative High-Throughput drug screen in 47 multiple myeloma cell lines against the NCATS MIPE library collection: XG1_PLB cell viability assay (AID 1919866); note: nearly all actives have a fitted effect of over 35% in size
How it was run: as §1

[8] = Quantitative High-Throughput drug screen in 47 multiple myeloma cell lines against the NCATS MIPE library collection: KMS28BM_JCRB cell viability assay (AID 1919874); note: nearly all actives have a fitted effect of over 35% in size
How it was run: as §1

[9] = Quantitative High-Throughput drug screen in 47 multiple myeloma cell lines against the NCATS MIPE library collection: UTMC2_PLB cell viability assay (AID 1919868); settings: CellTiter-Glo ATP luminescence, 48 h; viability (% of DMSO control): at 45.8 µM (top of the series); note: nearly all actives have a fitted effect of over 55% in size
How it was run: as §1

[10] = Quantitative High-Throughput drug screen in 47 multiple myeloma cell lines against the NCATS MIPE library collection: PCM6_Riken cell viability assay (AID 1919870); note: nearly all actives have a fitted effect of over 30% in size
How it was run: as §1

Measured: Potency
Potency is the fitted concentration of half-maximal effect.

Cc1ccccc1C(=O)c1ccc(Nc2ccc(Br)cc2N)cc1Cl
active: [1] 18.7 µM | [2] 16.6 µM | [3] 18.7 µM | [4] 11.8 µM | [5] 23.5 µM | [6] 18.7 µM

CO[C@H]1/C=C\O[C@@]2(C)Oc3c(C)c(O)c4c(O)c(c5c(nc6cc(C)ccn65)c4c3C2=O)NC(=O)C(C)=CC=C[C@H](C)[C@H](O)[C@@H](C)[C@@H](O)[C@@H](C)[C@H](OC(C)=O)[C@H]1C
inactive: [1] | [7] | [5] | [6] | [8]
active: [4] 20.9 µM

CC[C@H](CC#N)OC(=O)N[C@@H](C)c1cccc(NC(=O)Nc2ccc(-c3cnco3)c(OC)c2)c1
active: [1] 2.96 µM | [2] 1.32 µM | [9] 1.18 µM | [3] 4.18 µM | [10] 1.32 µM | [6] 0.372 µM | [8] 2.09 µM

COc1cc(C=CC(=O)O)ccc1O
not listed: [3] | [7] | [9]
inactive: all other assays above

CN1CCc2c(n(Cc3ccc(C(=O)NO)cc3)c3ccccc23)C1
active: [1] 14.8 µM | [2] 13.2 µM | [3] 20.9 µM | [10] 20.9 µM | [6] 18.7 µM

CN(C)CC[C@H](CSc1ccccc1)Nc1ccc(S(=O)(=O)NC(=O)c2ccc(N3CCN(Cc4ccccc4-c4ccc(Cl)cc4)CC3)cc2)cc1[N+](=O)[O-]
active: [1] 3.72 µM | [2] 2.64 µM | [9] 1.18 µM | [3] 1.48 µM | [10] 0.0526 µM | [5] 16.6 µM | [8] 1.87 µM

COc1cc2c(cc1OC)[C@@H]1Cc3ccc(OC)c(OC)c3CN1CC2
active: [5] 13.2 µM | [6] 7.43 µM | [8] 8.33 µM
inactive: [1] | [7]

C[C@@H](O[C@H]1OCCN(Cc2n[nH]c(=O)[nH]2)[C@@H]1c1ccc(F)cc1)c1cc(C(F)(F)F)cc(C(F)(F)F)c1
active: [1] 16.6 µM | [9] 33.2 µM | [3] 20.9 µM | [10] 20.9 µM

OC[C@H]1O[C@@H](OCCc2ccc(O)cc2)[C@H](O)[C@@H](O)[C@H]1O
inactive: [3] | [10] | [5]
active: [1] 5.9 µM | [2] 0.662 µM

CO[C@H]1/C=C\O[C@@]2(C)Oc3c(C)c(O)c4c(O)c(c(C=NN5CCN(C6CCCC6)CC5)c(O)c4c3C2=O)NC(=O)C(C)=CC=C[C@H](C)[C@H](O)[C@@H](C)[C@@H](O)[C@@H](C)[C@H](OC(C)=O)[C@H]1C
active: [1] 0.105 µM | [9] 0.059 µM | [3] 0.118 µM | [10] 0.118 µM | [4] 1.18 µM | [5] 14.8 µM

CCC(=O)OCC(=O)[C@@]1(OC(=O)CC)[C@@H](C)C[C@@H]2[C@H]3CCC4=CC(=O)C=C[C@]4(C)[C@@]3(F)[C@@H](O)C[C@@]21C
active: [1] 11.8 µM | [2] 11.8 µM | [10] 7.43 µM | [4] 0.418 µM | [6] 0.0526 µM

CN1[C@H]2CC[C@H]1CC(OC(=O)c1c[nH]c3ccccc13)C2 (stereo partly drawn)
active: [1] 16.6 µM | [2] 8.33 µM | [10] 6.62 µM
inactive: [9] | [3] | [4] | [5]

OCCn1cc(-c2ccc3c(c2)CCC3=NO)c(-c2ccncc2)n1
inactive: [4] | [5]
active: [1] 13.2 µM | [2] 16.6 µM | [10] 20.9 µM

COc1cc2nc(-c3cc(F)ccc3O)nc(N[C@@H]3CNC[C@@H]3C(C)(C)O)c2cc1OC
active: [1] 0.935 µM | [2] 5.26 µM | [3] 7.43 µM | [10] 2.96 µM | [4] 23.5 µM | [5] 16.6 µM | [6] 5.26 µM | [8] 4.18 µM

Nc1nc(Cl)nc2c1ncn2[C@@H]1O[C@H](CO)[C@@H](O)[C@H]1F
active: [1] 0.0235 µM | [2] 0.187 µM | [9] 0.332 µM | [3] 0.418 µM | [4] 2.35 µM

CN(C)c1ccc(-c2nc3ncc(Cl)c(N4CCN(CC(=O)Nc5nccs5)CC4)c3[nH]2)cc1
active: [1] 2.64 µM | [3] 1.32 µM | [6] 0.833 µM | [8] 2.35 µM
inactive: [2] | [10]

Cc1cc(C(C)Nc2ccccc2)c2nc(N3CCOCC3)cc(=O)n2c1 (stereo not drawn)
inactive: [4] | [5]
active: [1] 1.05 µM | [2] 3.32 µM

CCCCn1c(=O)n(Cc2ccccc2F)c(=O)c2[nH]c(Cc3ccc(NC(C)=O)cc3)nc21
inactive: [1] | [2] | [3] | [5] | [8]

CCC(c1ccc(O)cc1)C(CC)c1ccc(O)cc1 (stereo not drawn)
active: [1] 0.833 µM
inactive: [2] | [3] | [4] | [5]

O=C1NC(=O)C(c2cnc3ccccn23)=C1c1cn2c3c(cccc13)CN(C(=O)N1CCOCC1)CC2
inactive: [8]
active: [1] 1.87 µM | [2] 5.26 µM | [9] 0.001 µM | [10] 7.43 µM | [4] 18.7 µM | [5] 0.0047 µM

CN1CCN2c3ncccc3Cc3ccccc3C2C1 (stereo not drawn)
not listed: [6] | [7]
inactive: all other assays above

COC(=O)N1CCN(Cc2cccc(NC(=O)Nc3ccc(C)nc3)c2F)CC1
inactive: [1] | [7] | [4] | [5]

O=c1[nH]c(=O)n([C@H]2C[C@@H](O)[C@@H](CO)O2)cc1C(F)(F)F
active: [1] 1.87 µM | [3] 10.5 µM | [6] 6.62 µM | [8] 9.35 µM
inactive: [5]

O=S(=O)(O)c1ccc2cc(N=Nc3cc(S(=O)(=O)O)c4cccnc4c3O)ccc2c1
active: [7] 5.9 µM | [2] 16.6 µM | [3] 3.32 µM | [4] 16.6 µM | [8] 1.87 µM
inactive: [5]

CCN1C[C@H](C)n2c(c(O)c3c(=O)n(Cc4ccc(F)c(Cl)c4)nc(C(=O)NC)c32)C1=O
inactive: [1] | [9] | [3] | [5] | [6]
active: [8] 13.2 µM

C[C@@H]1CC=CC=CC=CC=C[C@@H](O[C@@H]2O[C@H](C)[C@@H](O)[C@H](N)[C@H]2O)C[C@@H]2O[C@](O)(C[C@@H](O)C[C@@H]3O[C@@H]3C=CC(=O)O1)C[C@H](O)[C@@H]2C(=O)O
active: [7] 4.69 µM | [2] 10.5 µM | [3] 9.35 µM | [10] 16.6 µM | [6] 16.6 µM | [8] 20.9 µM

N#Cc1ccc(Oc2ccc3c(c2)COB3O)cc1
inactive: [4] | [5] | [8]
active: [1] 16.6 µM | [3] 20.9 µM

Cc1ccc(NC(=O)c2cccc(N(C)C)c2)cc1NC(=O)c1ccc(O)cc1
active: [7] 0.0469 µM | [2] 0.469 µM | [9] 0.332 µM | [3] 18.7 µM | [10] 0.418 µM | [6] 4.18 µM | [8] 5.26 µM
inactive: [4]

COc1ccnc(CS(=O)c2nc3ccc(OC(F)F)cc3[nH]2)c1OC (stereo not drawn)
inactive: [3] | [4] | [5]
active: [1] 20.9 µM

CCCCCCOC(=O)N=C(N)c1ccc(NCc2nc3cc(C(=O)N(CCC(=O)OCC)c4ccccn4)ccc3n2C)cc1
active: [1] 11.8 µM | [3] 13.2 µM | [10] 20.9 µM | [4] 18.7 µM | [6] 18.7 µM | [8] 23.5 µM

O=C(Nc1ccc(OC(F)(F)F)cc1)c1sccc1NCc1ccnc2ccccc12
active: [7] 5.9 µM | [2] 16.6 µM | [9] 23.5 µM | [3] 20.9 µM | [5] 18.7 µM | [6] 7.43 µM

CN(C)CCOc1ccc(C(=C(CCCl)c2ccccc2)c2ccccc2)cc1
inactive: [2] | [9] | [5] | [6]
active: [7] 2.96 µM | [10] 3.72 µM | [4] 26.4 µM

CC[C@]1(O)C[C@H]2CN(CCC3=c4ccccc4=N[C]3[C@@](C(=O)OC)(c3cc4c(cc3OC)N(C)[C@H]3[C@@](O)(C(N)=O)[C@H](O)[C@]5(CC)C=CCN6CC[C@]43[C@@H]65)C2)C1
active: [9] 0.0053 µM | [4] 0.132 µM | [5] 0.0074 µM
inactive: [1]

Cc1c(-c2cccc3c(CCCOc4cccc5ccccc45)c(C(=O)O)n(Cc4cccnc4)c23)c(COc2ccc(N3CCN([S+](=O)([O-])N(C)C)CC3)cc2)nn1C
active: [2] 8.33 µM | [9] 20.9 µM | [3] 18.7 µM | [5] 16.6 µM
inactive: [7] | [10]

CC1=C[C@@H]2[C@@H]([C@@H](O)C[C@@]3(C)[C@H]2C[C@@H](C)[C@]3(O)C(=O)CO)[C@@]2(C)Cc3cnn(-c4ccccc4)c3C=C12
active: [1] 20.9 µM | [3] 23.5 µM | [5] 20.9 µM | [6] 0.0059 µM

O=C(O)Cc1cccc(OCCCN(Cc2cccc(C(F)(F)F)c2Cl)CC(c2ccccc2)c2ccccc2)c1
inactive: [5]
active: [7] 20.9 µM | [2] 16.6 µM | [3] 16.6 µM | [10] 18.7 µM

COc1ccc(CCN(C)CCCOc2ccc(S(=O)(=O)c3[nH]c4ccccc4c3C(C)C)cc2)cc1OC
active: [1] 26.4 µM | [3] 18.7 µM | [4] 18.7 µM | [8] 13.2 µM
inactive: [9] | [5]

CC1(C)OC2CC3C4CC(F)C5=CC(=O)C=CC5(C)C4C(O)CC3(C)[C@]2(C(=O)CO)O1 (stereo partly drawn)
active: [2] 3.32 µM | [4] 0.0118 µM
inactive: [7] | [9] | [10] | [5] | [8]

O=C(Nc1cccc(C(F)(F)F)c1)Nc1cc(S(=O)(=O)NC2CC2)ccc1-c1ccsc1
active: [1] 23.5 µM | [9] 18.7 µM | [3] 26.4 µM | [4] 13.2 µM | [5] 3.72 µM | [8] 20.9 µM

CC(C)[C@H](O)C(=O)N[C@@H](C)C(=O)N[C@@H]1C(=O)N(C)CCc2ccccc21
active: [1] 26.4 µM | [10] 26.4 µM | [6] 0.332 µM
inactive: [3] | [4] | [5]

c1ccc(-c2oc3ncnc(NC[C@@H]4CCCO4)c3c2-c2ccccc2)cc1
active: [1] 10.5 µM | [3] 16.6 µM | [4] 23.5 µM | [6] 16.6 µM

O=C(CO)N1CCC(c2[nH]nc(-c3ccc(Cl)cc3)c2-c2ccncn2)CC1
active: [2] 1.05 µM
inactive: [7] | [4] | [5]

CC1CCN(c2cc(N3CCN(C)CC3)ccc2NC(=O)c2cc(C#N)c[nH]2)CC1
inactive: [1] | [3] | [6]
active: [10] 7.43 µM | [4] 18.7 µM
